# Assay results taken from the supplement of paper PMC10981050.
# Where “and” joins values, the source holds several entries; their conditions need not be identical. Equal values may be shown once. Where a name gives a salt, the structure may show the parent alone.
# What was measured:
# Test in all cases: cell viability relative to vehicle control; higher = less cytotoxic
# Conditions in all cases: 10 µM
# K562 = test system: K562
# In short: (§1)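 Each screen used CRISPR-edited mutant and wild-type clones from four leukaemia lines. Compounds were acoustically dispensed at a single 10 µM dose, and CellTiter-Glo luminescence was read after 48 h with the supernatant first removed. Viability was analysed in Genedata Screener and given as percent of the on-plate vehicle control.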
# MARIMO = test system: MARIMO
# In short: as §1
# MOLM14 = test system: MOLM14
# In short: as §1
# OCI-AML2 = test system: OCI-AML2
# In short: as §1
Structure (SMILES),cell viability (K562; SRSF2 genotype: SRSF2 P95H/wt),cell viability (K562; SRSF2 genotype: SRSF2 wt/wt),cell viability (MARIMO; SRSF2 genotype: SRSF2 P95H/wt),cell viability (MARIMO; SRSF2 genotype: SRSF2 wt/wt),cell viability (MOLM14; SRSF2 genotype: SRSF2 P95H/wt),cell viability (MOLM14; SRSF2 genotype: SRSF2 wt/wt),cell viability (OCI-AML2; SRSF2 genotype: P95H/wt),cell viability (OCI-AML2; SRSF2 genotype: wt/wt)
Cc1cc(C#N)cc(C)c1Oc1nc(Nc2ccc(C#N)cc2)nc(N)c1Br [Etravirine (TMC125)],101% and 96.6%,94.6%,97%,108%,107%,102%,99.5%,117%
C[n+]1ccccc1C=NO [Pralidoxime Iodide],106% and 98.4%,111%,101%,105%,99.2%,106%,105%,118%
COc1ccc(-c2oc3c(CC=C(C)C)c(O[C@@H]4O[C@H](CO)[C@@H](O)[C@H](O)[C@H]4O)cc(O)c3c(=O)c2O[C@@H]2O[C@@H](C)[C@H](O)[C@@H](O)[C@H]2O[C@@H]2O[C@@H](C)[C@H](O)[C@@H](O)[C@H]2O)cc1 [Epmedin C],104% and 108%,106%,100%,103%,107%,105%,103%,107%
CC(C)(O)CC(=O)NCCn1ccc2ncnc(Nc3ccc(Oc4cccc(C(F)(F)F)c4)c(Cl)c3)c21,69.4% and 63.5%,72.6%,69.7%,93.9%,76.5%,79.4%,74.8%,76.8%
Oc1ccc(CC2NCCc3cc(O)c(O)cc32)cc1 (stereo unspecified) [Higenamine hydrochloride],92.4% and 103%,98%,105%,98.5%,79.8%,89.7%,94.9%,102%
CC=C1C(=O)C[C@H]2[C@@H]3CCC4=CC(=O)CC[C@]4(C)[C@H]3CC[C@]12C [Guggulsterone E&Z],76% and 84.7%,79.3%,61.7%,72.3%,80.4%,89.3%,71.8%,76.7%
CCCC(C)NC(=O)c1ccc(Cl)c(Cl)c1 (stereo unspecified),101% and 97.6%,105%,90.5%,96.2%,112%,103%,96%,96.8%
CCc1ccc(-c2nc(CSCC(=O)NCCc3ccccc3)c(C)o2)cc1,89.7% and 94%,94.9%,84.1%,99.9%,87.5%,96.8%,74.5%,91.2%
CCN(CC)CCNC(=O)c1c(C)[nH]c(/C=C2\C(=O)Nc3ccc(-c4csc(-c5ccccc5)n4)cc32)c1C [Amcasertib (BBI503)],0.84% and 1.26%,0.76%,66.4%,43.4%,4.21%,8.87%,4.03%,26%
CC(C)[C@H](CO)Nc1nc(Nc2cccc(Cl)c2)c2ncn(C(C)C)c2n1 [Purvalanol A],82.5% and 94.9%,85.1%,72%,83%,41.2%,33.9%,47.6%,54.3%
NC(=O)c1cccc2[nH]c(-c3ccc(C4CCCN4)cc3F)nc12 (stereo unspecified),94.1% and 89.6%,80.1%,72.9%,80.5%,47.7%,33%,47.9%,54.3%
C=C1C[C@@]23CC[C@H]4[C@@](C)(CCC[C@@]4(C)C(=O)O[C@@H]4O[C@H](CO)[C@@H](O)[C@H](O)[C@H]4O)[C@@H]2CC[C@]1(O[C@@H]1O[C@H](CO)[C@@H](O)[C@H](O)[C@H]1O[C@@H]1O[C@H](CO)[C@@H](O)[C@H](O)[C@H]1O)C3 [Stevioside],113% and 107%,113%,111%,97.4%,112%,112%,108%,106%
O=C(Nc1ccccc1)c1cc([N+](=O)[O-])ccc1Cl,91.7% and 96.2%,81.4%,86.8%,90.8%,89.3%,101%,90.1%,91.8%
"CC1(C)C2CCC1(C)C(O)C2 (single isomer, unassigned; (+)) [(+)-Borneol]",96.5% and 99.3%,105%,100%,106%,101%,103%,101%,98%
N=C(N)NC(=O)c1nc(Cl)c(N)nc1N [Amiloride HCl],88.4% and 98.5%,92.9%,99.3%,96.2%,72.8%,86.7%,85.8%,84.7%
C#Cc1cccc(Nc2ncnc3cc(OCCOC)c(OCCO)cc23)c1 [OSI-420 (Desmethyl Erlotinib)],43.5% and 54.3%,44.4%,53.9%,49.5%,32.1%,29.9%,30.6%,37.5%
OCc1ccc(O)cc1 [4-Hydroxybenzyl alcohol],108% and 106%,111%,98%,112%,108%,109%,111%,95.3%
C/C1=C2N=C(/C=C3N=C(/C(C)=C4\[N-]C(C(CC(N)=O)C4(C)CCC(=O)NCC(C)OP(=O)([O-])OC4C(CO)OC(n5cnc6cc(C)c(C)cc65)C4O)C4(C)N=C1C(CCC(N)=O)C4(C)CC(N)=O)C(CCC(N)=O)C\3(C)C)C(CCC(N)=O)C/2(C)CC(N)=O.[CH3-].[Co+3] (stereo unspecified) [Methylcobalamin],89.6% and 88.5%,101%,88.4%,88.6%,90.8%,94.3%,95.2%,97%
CC(=O)O[C@@H]1CC[C@@]2(C)[C@@H](CC[C@]3(C)[C@@H]2C(=O)C=C2[C@@H]4[C@@H](C)[C@H](C)CC[C@]4(C)CC[C@]23C)[C@@]1(C)C(=O)O,99.7% and 94.1%,83.4%,106%,101%,74.3%,82.3%,87.1%,90.6%
O=C(O)c1cc(=O)cc(C(=O)O)o1 [Chelidonic acid],105%,113%,110%,106%,101%,107%,110%,105%
CC(C)(C)NC[C@H](O)COc1nsnc1N1CCOCC1 [Timolol Maleate],98.8% and 98.3%,97.4%,101%,106%,99.3%,103%,103%,109%

Structure (SMILES),cell viability (K562; SRSF2 genotype: SRSF2 P95H/wt),cell viability (K562; SRSF2 genotype: SRSF2 wt/wt),cell viability (MARIMO; SRSF2 genotype: SRSF2 P95H/wt),cell viability (MARIMO; SRSF2 genotype: SRSF2 wt/wt),cell viability (MOLM14; SRSF2 genotype: SRSF2 P95H/wt),cell viability (MOLM14; SRSF2 genotype: SRSF2 wt/wt),cell viability (OCI-AML2; SRSF2 genotype: P95H/wt),cell viability (OCI-AML2; SRSF2 genotype: wt/wt)
CCN(CC)CCCC[C@H](NC(=O)[C@H](CC(C)C)NC(=O)[C@H](C)NC(=O)[C@H](Cc1ccccc1)NC(=O)c1ccc(C(C)(C)C)cc1)C(=O)N[C@@H](CO)C(=O)OC,88.1% and 85%,84.6%,86.1%,99%,83.2%,92%,90.4%,113%
N#C[C@@H]1CCCN1C(=O)CNC12CC3CC(CC(O)(C3)C1)C2 [Vildagliptin (LAF-237)],87.8% and 87.2%,84.8%,81.8%,88.6%,83.9%,89%,88.8%,87.7%
Oc1c(Cl)cc(Cl)c2cccnc12 [Chloroxine],62.1% and 63.6%,66.6%,21.6%,14.7%,55.5%,63.2%,1.78%,3.9%
C=C1/C(=C\C=C2/CCC[C@]3(C)[C@@H]([C@H](C)CCCC(C)(C)O)CC[C@@H]23)C[C@@H](O)C[C@@H]1O [Calcitriol (Rocaltrol)],81.2% and 89.8%,88.2%,66.9%,66.5%,65.4%,62.6%,64.9%,76.3%
COC(=O)[C@H](CCSC)NC(=O)c1ccc(NC[C@@H](N)CS)cc1-c1ccccc1,104% and 105%,110%,77.4%,78.5%,83.4%,90.1%,113%,113%
CCOP(=O)(OCC)C(=Cc1cc(C(C)(C)C)c(O)c(C(C)(C)C)c1)P(=O)(OCC)OCC,77.8% and 87.5%,84.6%,90.4%,93%,88.8%,71.6%,90.9%,97%
CC(C)(C)c1nc(-c2ccc(NC(=O)Nc3cccc(C(F)(F)F)c3)c3ccccc23)c2c(N)nccn12 [kira6],10.9% and 7.91%,12.4%,28.8%,28.4%,1.58%,3.37%,8.47%,16.5%
O=C(O)[C@H]1CSC(c2nc3ccc(O)cc3s2)=N1 [D-Luciferin],90.6% and 83.7%,92.3%,82.4%,92.8%,85.8%,90.7%,86.7%,87.9%
COc1ccc2[nH]c([S+]([O-])Cc3ncc(C)c(OC)c3C)nc2c1 (stereo unspecified) [Omeprazole (Prilosec)],97.3% and 91.5%,95.6%,92.8%,98.5%,94.9%,95.8%,98%,100%
CC1=C(C(=O)OCCN(Cc2ccccc2)c2ccccc2)C(c2cccc([N+](=O)[O-])c2)C(P2(=O)OCC(C)(C)CO2)=C(C)N1 (stereo unspecified) [Efonidipine],78.8% and 87.3%,83.7%,95.5%,98.4%,82.2%,95.7%,104%,82.3%
CCCC(CCC)C(=O)O[C@H]1C[C@H]2CC[C@@H](C1)[N+]2(C)C [anisotropine methylbromide],101%,104%,106%,107%,98%,101%,106%,93.6%
CNc1ncc2cc(-c3cc(NC(=O)NCCC(C)(C)C)c(F)cc3C)c(C)nc2n1,14.9% and 29.3%,22%,36.9%,34.9%,27.2%,23.9%,31.7%,34.6%
Nc1ncnc2c1ncn2[C@@H]1O[C@H](CO)[C@@H](O)[C@H]1O [Adenosine (Adenocard)],113% and 107%,108%,104%,98.5%,104%,114%,102%,106%
CS(=O)(=O)c1ccc(C2=C(c3ccccc3)C(=O)OC2)cc1 [Rofecoxib (Vioxx)],98.7% and 95.2%,93.5%,98.6%,104%,94.7%,101%,87.8%,98.8%
C=C1CCOC1=O [2-Methylenebutyrolactone],106% and 101%,104%,97.3%,105%,88.6%,107%,125%,126%
Cc1ccc(Nc2nccc(N(C)c3ccc4c(C)n(C)nc4c3)n2)cc1S(N)(=O)=O [Pazopanib HCl],49.1% and 57.7%,51%,54.5%,46.3%,36.4%,39.8%,28.3%,33.9%
NC(=O)C1CCCc2c1[nH]c1ccc(Cl)cc21 (stereo unspecified),97% and 96%,105%,89%,102%,96%,99.6%,91.2%,92.2%
Nc1nc(Nc2ccc(S(N)(=O)=O)cc2)nn1C(=O)c1c(F)cccc1F,41.2% and 43.9%,31.2%,10.8%,7.19%,3.09%,0.41%,2.63%,12%
COc1cc2c(N3CCN(C(=O)Nc4ccc(OC(C)C)cc4)CC3)ncnc2cc1OCCCN1CCCCC1 [Tandutinib (MLN518)],86.7% and 96.2%,83.2%,83.7%,100%,17.1%,14.4%,34.3%,43.5%
COc1ccc2cc(CCC(C)=O)ccc2c1 [Nabumetone],105% and 96.8%,93.8%,97.1%,95.3%,104%,104%,92.4%,92.4%
CC(=O)OCC(=O)[C@@]1(O)CC[C@H]2[C@@H]3CCC4=CC(=O)CC[C@]4(C)[C@@]3(F)[C@@H](O)C[C@@]21C [Fludrocortisone acetate],110% and 103%,104%,105%,109%,111%,102%,113%,119%
